Measured values taken from PubChem BioAssay (NCI).
This is part of a sample that, as a whole, favours compounds with a hit. Of some 83,000 tested, about 20% had one in any assay.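 Single-dose data. Exposure time 48 hours. Values below 10 considered active.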 Calls of active or inactive are those of the source.

The compounds below were run on OVCAR-8 ovarian (assay: NCI-60 one-dose screen, 48 h (100 = growth as untreated, 0 = no growth, -100 = all killed)). Details: 10 µM unless noted.

Structure (SMILES) | growth
COc1c(B(O)O)cccc1-c1nc2ccc3[nH]ncc3c2c2c1C1CCC2C1 (stereo not drawn) | 59.9% (inactive)
O=C(Nc1ccc(Cl)cc1F)c1cc(F)ccc1O | 9.44% (active)
O=c1oc2ccc(I)cc2c(=O)n1-c1ccc(I)cc1F | 9.03% (active)
NCCNc1nc2ccc(F)cc2c2c(=O)c3cc(F)ccc3sc12 | 29.9% (inactive)
O=C(Nc1ccc(Br)cc1F)c1cc(F)ccc1O | 8.95% (active)
Cc1ccc(Nc2nc(N)c3ccccc3n2)cc1Cl | 57.8% (inactive)
O=C1c2cc(I)ccc2Oc2cc([N+](=O)[O-])ccc2N1c1ccc(Cl)cc1F | 91% (inactive)
CC1=C(C(=O)OCC2CCN(C(=O)OC(C)(C)C)CC2)[C@H](c2cccc(Br)c2)C2=C(CC(C)(C)CC2=O)N1 | 21.7% (inactive)
O=C(c1ccccc1)N(C(=S)NCCc1ccc(Cl)cc1)c1ccc(Cl)cc1 | 41.1% (inactive)
C#CCn1cc(C=C2C(=O)NC(=O)NC2=O)c2cc(Cl)ccc21 | 87.5% (inactive)
O=c1oc2ccc(Br)cc2c(=O)n1-c1ccc(F)cc1F | 11% (inactive)
O=C(Nc1ccc(Br)cc1F)c1cc(I)ccc1O | 9.66% (active)
O=c1oc2ccc(Cl)cc2c(=O)n1-c1cc(C(F)(F)F)cc(C(F)(F)F)c1 | 7.66% (active)
O=c1oc2ccc(Br)cc2c(=O)n1-c1ccc(I)cc1F | 10.4% (inactive)
O=c1oc2ccc(-c3ccc(F)cc3F)cc2c(=O)n1-c1cccc(C(F)(F)F)c1 | 8.92% (active)
O=c1oc2ccc(F)cc2c(=O)n1-c1ccc(Br)cc1F | 8.64% (active)
O=c1oc2ccc(I)cc2c(=O)n1-c1ccc(Br)cc1F | 8.2% (active)
Cc1nc(Nc2ccccn2)sc1C(=O)/C=C/c1ccc(Cl)cc1 | 10.1% (inactive)
Nc1cccc(Nc2cc(S(=O)(=O)O)c(N)c3c2C(=O)c2ccccc2C3=O)c1 | 104% (inactive)
COc1ccc2sc(N(Cc3cccnc3)C(=O)c3ccc(C#N)cc3)nc2c1 | 80.7% (inactive)

Structure (SMILES) | growth
COc1cccc(C2=NN3C(C2)c2ccccc2OC3c2ccc(/C=C3\SC(=O)NC3=O)cc2)c1 (stereo not drawn) | 94.8% (inactive)
O=C1c2cc(Br)ccc2Oc2cc([N+](=O)[O-])ccc2N1c1ccc(I)cc1F | 94.6% (inactive)
O=c1oc2ccc(Cl)cc2c(=O)n1-c1ccc(Cl)cc1F | 8.62% (active)
COc1ccc(C2C3=C(COC3=O)N(CCO)c3cc4c(cc32)OCCO4)cc1 (stereo not drawn) | 84.6% (inactive)
CC[C@]1(O)C[C@@H]2CN(CCc3c([nH]c4ccccc34)[C@@](C(=O)OC)(c3cc4c(cc3OC)N(C)[C@H]3[C@@](O)(C(=O)OC)[C@H](OC(=O)CCCBr)[C@]5(CC)C=CCN6CC[C@]43[C@@H]65)C2)C1 | 19.4% (inactive)
O=C1c2cc(Cl)ccc2Oc2cc([N+](=O)[O-])ccc2N1c1ccc(F)cc1F | 86.8% (inactive)
COc1ccccc1N1C(=N)S/C(=C\c2ccc(OCc3ccccc3F)cc2)C1=O | 55.3% (inactive)
CC[C@]1(O)C[C@@H]2CN(CCc3c([nH]c4ccccc34)[C@@](C(=O)OC)(c3cc4c(cc3OC)N(C)[C@H]3[C@@](O)(C(=O)OC)[C@H](OC(C)=O)[C@]5(CC)C=CCN6CC[C@]43[C@@H]65)C2)C1 | 21.5% (inactive)
O=c1c2cc(F)ccc2sc2c(NCCCNCCO)nc3ccc(Cl)cc3c12 | 63.7% (inactive)
COc1cc2cc3c(=O)n4c(cc5cc(OC)ncc54)c(=O)n3c2cn1 | 112% (inactive)
Nc1ccc(-c2nn3c(CCC(=O)c4nc5ncccc5[nH]4)nnc3s2)c(O)c1 | 98.2% (inactive)
O=c1oc2ccc(Br)cc2c(=O)n1-c1ccc(Cl)cc1F | 9.88% (active)
COc1ccc(/C=C2\NC(=O)NC2=O)cc1O | 98.5% (inactive)
CN(C)c1ccc(/C=C/c2ccnc3c(O)cccc23)cc1 | 8.43% (active)
O=C(c1ccccc1)N(C(=S)NCCc1ccc(Cl)cc1)c1ccccc1 | 105% (inactive)
O=c1oc2ccc(Cl)cc2c(=O)n1-c1ccc(F)cc1F | 11.4% (inactive)
CC(C)C[C@H](C(=O)N[C@@H](C)C(N)=O)N1CC=CCN(O)S1(=O)=O | 96.4% [5 µM] (inactive)
O=C(Nc1ccc(Cl)cc1F)c1cc(I)ccc1O | 10.1% (inactive)
O=C(CCc1nnc2sc(Cc3ccccc3Cl)nn12)c1nc2ncccc2[nH]1 | 93.4% (inactive)

Each compound was assayed on OVCAR-5 ovarian in the same assay as above. Details: 10 µM unless noted.

Structure (SMILES) | growth
COc1c(B(O)O)cccc1-c1nc2ccc3[nH]ncc3c2c2c1C1CCC2C1 (stereo not drawn) | 113% (inactive)
O=C(Nc1ccc(Cl)cc1F)c1cc(F)ccc1O | 27.8% (inactive)
O=c1oc2ccc(I)cc2c(=O)n1-c1ccc(I)cc1F | 27.1% (inactive)
NCCNc1nc2ccc(F)cc2c2c(=O)c3cc(F)ccc3sc12 | 81.2% (inactive)
O=C(Nc1ccc(Br)cc1F)c1cc(F)ccc1O | 25.3% (inactive)
Cc1ccc(Nc2nc(N)c3ccccc3n2)cc1Cl | 75.5% (inactive)
O=C1c2cc(I)ccc2Oc2cc([N+](=O)[O-])ccc2N1c1ccc(Cl)cc1F | 90.5% (inactive)
CC1=C(C(=O)OCC2CCN(C(=O)OC(C)(C)C)CC2)[C@H](c2cccc(Br)c2)C2=C(CC(C)(C)CC2=O)N1 | 64.8% (inactive)
O=C(c1ccccc1)N(C(=S)NCCc1ccc(Cl)cc1)c1ccc(Cl)cc1 | 81.3% (inactive)
C#CCn1cc(C=C2C(=O)NC(=O)NC2=O)c2cc(Cl)ccc21 | 74.3% (inactive)
O=c1oc2ccc(Br)cc2c(=O)n1-c1ccc(F)cc1F | 20.1% (inactive)
O=C(Nc1ccc(Br)cc1F)c1cc(I)ccc1O | 24.2% (inactive)
O=c1oc2ccc(Cl)cc2c(=O)n1-c1cc(C(F)(F)F)cc(C(F)(F)F)c1 | 25.2% (inactive)
O=c1oc2ccc(Br)cc2c(=O)n1-c1ccc(I)cc1F | 22% (inactive)
O=c1oc2ccc(-c3ccc(F)cc3F)cc2c(=O)n1-c1cccc(C(F)(F)F)c1 | 12.1% (inactive)
O=c1oc2ccc(F)cc2c(=O)n1-c1ccc(Br)cc1F | 21.8% (inactive)
O=c1oc2ccc(I)cc2c(=O)n1-c1ccc(Br)cc1F | 20.7% (inactive)
Cc1nc(Nc2ccccn2)sc1C(=O)/C=C/c1ccc(Cl)cc1 | 38.7% (inactive)
Nc1cccc(Nc2cc(S(=O)(=O)O)c(N)c3c2C(=O)c2ccccc2C3=O)c1 | 111% (inactive)
COc1ccc2sc(N(Cc3cccnc3)C(=O)c3ccc(C#N)cc3)nc2c1 | 96.7% (inactive)

Structure (SMILES) | growth
COc1cccc(C2=NN3C(C2)c2ccccc2OC3c2ccc(/C=C3\SC(=O)NC3=O)cc2)c1 (stereo not drawn) | 108% (inactive)
O=C1c2cc(Br)ccc2Oc2cc([N+](=O)[O-])ccc2N1c1ccc(I)cc1F | 97.7% (inactive)
O=c1oc2ccc(Cl)cc2c(=O)n1-c1ccc(Cl)cc1F | 24.6% (inactive)
COc1ccc(C2C3=C(COC3=O)N(CCO)c3cc4c(cc32)OCCO4)cc1 (stereo not drawn) | 99.8% (inactive)
CC[C@]1(O)C[C@@H]2CN(CCc3c([nH]c4ccccc34)[C@@](C(=O)OC)(c3cc4c(cc3OC)N(C)[C@H]3[C@@](O)(C(=O)OC)[C@H](OC(=O)CCCBr)[C@]5(CC)C=CCN6CC[C@]43[C@@H]65)C2)C1 | 24.9% (inactive)
O=C1c2cc(Cl)ccc2Oc2cc([N+](=O)[O-])ccc2N1c1ccc(F)cc1F | 100% (inactive)
COc1ccccc1N1C(=N)S/C(=C\c2ccc(OCc3ccccc3F)cc2)C1=O | 101% (inactive)
CC[C@]1(O)C[C@@H]2CN(CCc3c([nH]c4ccccc34)[C@@](C(=O)OC)(c3cc4c(cc3OC)N(C)[C@H]3[C@@](O)(C(=O)OC)[C@H](OC(C)=O)[C@]5(CC)C=CCN6CC[C@]43[C@@H]65)C2)C1 | 17.4% (inactive)
O=c1c2cc(F)ccc2sc2c(NCCCNCCO)nc3ccc(Cl)cc3c12 | 79.5% (inactive)
COc1cc2cc3c(=O)n4c(cc5cc(OC)ncc54)c(=O)n3c2cn1 | 110% (inactive)
Nc1ccc(-c2nn3c(CCC(=O)c4nc5ncccc5[nH]4)nnc3s2)c(O)c1 | 95% (inactive)
O=c1oc2ccc(Br)cc2c(=O)n1-c1ccc(Cl)cc1F | 23.5% (inactive)
COc1ccc(/C=C2\NC(=O)NC2=O)cc1O | 108% (inactive)
CN(C)c1ccc(/C=C/c2ccnc3c(O)cccc23)cc1 | 35.5% (inactive)
O=C(c1ccccc1)N(C(=S)NCCc1ccc(Cl)cc1)c1ccccc1 | 91.2% (inactive)
O=c1oc2ccc(Cl)cc2c(=O)n1-c1ccc(F)cc1F | 16.6% (inactive)
CC(C)C[C@H](C(=O)N[C@@H](C)C(N)=O)N1CC=CCN(O)S1(=O)=O | 99.3% [5 µM] (inactive)
O=C(Nc1ccc(Cl)cc1F)c1cc(I)ccc1O | 79.9% (inactive)
O=C(CCc1nnc2sc(Cc3ccccc3Cl)nn12)c1nc2ncccc2[nH]1 | 93.3% (inactive)
